PLC-beta3 inh: inhibitors of human phospholipase C beta3; Q01970; Purified PLC-beta3, fluorogenic substrate, fluorescence; inhibition, % at 12.2 µM; 370,000 compounds, 0.18% hits;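 further: 0% = median of compound wells on plate and 100% = full blocker control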
ADAM10 inh: inhibits human ADAM10; O14672; recombinant ADAM10, EDANS/DABCYL FRET peptide cleavage, 3 h; inhibition, % at 7 µM; 370,000 compounds, 0.62% hits; AID 720582;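 active means inhibition above a per-campaign cutoff equal to the mean of compounds falling between control-based bounds plus 3 SD, cut at about 20% in these data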;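 further: 0% = DMSO wells while the 100% control is not disclosed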
PLC-gamma1 inh: blocks human PLC-gamma1 enzyme activity; P19174; purified PLC-gamma1, fluorogenic substrate, fluorescence; inhibition, % at 12.2 µM; 370,000 compounds, 0.84% hits; in the data active means inhibition above about 9.5%
Target sequence (P19174 whole entry, looked up): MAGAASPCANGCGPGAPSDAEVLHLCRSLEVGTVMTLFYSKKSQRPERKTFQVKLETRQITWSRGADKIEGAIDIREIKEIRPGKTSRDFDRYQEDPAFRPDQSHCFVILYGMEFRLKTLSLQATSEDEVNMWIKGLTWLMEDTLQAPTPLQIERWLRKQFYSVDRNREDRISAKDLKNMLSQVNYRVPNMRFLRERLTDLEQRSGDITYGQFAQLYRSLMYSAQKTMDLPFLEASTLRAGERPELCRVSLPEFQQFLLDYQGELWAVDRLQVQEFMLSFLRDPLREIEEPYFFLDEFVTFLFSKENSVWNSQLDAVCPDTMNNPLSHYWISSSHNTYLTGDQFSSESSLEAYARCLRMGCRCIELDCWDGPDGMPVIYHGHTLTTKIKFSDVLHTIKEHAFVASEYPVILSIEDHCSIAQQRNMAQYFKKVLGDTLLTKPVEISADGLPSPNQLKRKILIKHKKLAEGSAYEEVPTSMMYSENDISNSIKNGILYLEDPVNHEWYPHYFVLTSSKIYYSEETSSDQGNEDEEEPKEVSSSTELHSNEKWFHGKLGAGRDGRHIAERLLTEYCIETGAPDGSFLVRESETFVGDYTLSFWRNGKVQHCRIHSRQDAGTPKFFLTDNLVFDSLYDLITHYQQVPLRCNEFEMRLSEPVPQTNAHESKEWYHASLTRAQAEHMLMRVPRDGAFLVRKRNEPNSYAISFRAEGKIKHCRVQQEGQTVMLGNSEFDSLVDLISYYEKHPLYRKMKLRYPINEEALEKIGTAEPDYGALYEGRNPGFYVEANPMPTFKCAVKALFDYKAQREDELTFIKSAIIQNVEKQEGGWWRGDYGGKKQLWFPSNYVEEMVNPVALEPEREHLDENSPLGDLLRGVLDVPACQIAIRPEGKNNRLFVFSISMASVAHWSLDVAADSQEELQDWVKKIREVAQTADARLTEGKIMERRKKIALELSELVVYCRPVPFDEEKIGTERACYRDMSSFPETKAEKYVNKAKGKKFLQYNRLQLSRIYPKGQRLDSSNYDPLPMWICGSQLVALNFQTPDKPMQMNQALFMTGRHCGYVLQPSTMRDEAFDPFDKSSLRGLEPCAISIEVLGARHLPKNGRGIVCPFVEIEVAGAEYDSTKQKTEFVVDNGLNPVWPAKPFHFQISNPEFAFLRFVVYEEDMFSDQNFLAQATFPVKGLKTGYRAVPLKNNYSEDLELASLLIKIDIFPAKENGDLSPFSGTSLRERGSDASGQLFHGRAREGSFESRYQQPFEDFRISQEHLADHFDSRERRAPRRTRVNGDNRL
proKLK7 act: activators of human kallikrein-7 zymogen. P49862. purified proKLK7, EDANS-DABCYL substrate fluorescence; 100% is mature enzyme control, 0% vehicle. activation, % at 7 µM. 370,000 compounds, 0.9% hits;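 active means activation above the mean of all tested compounds plus 3 SD, computed per campaign excluding outliers beyond control limits, cut at about 13% in these data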
ADAM17 inh: ADAM17 inhibition, QFRET primary screen. 370,000 compounds, 0.83% hits. recombinant ADAM17, EDANS/DABCYL FRET peptide cleavage. inhibition, % at 6.95 µM. P78536;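 active means inhibition above the mean of compounds lying between control limits plus 3 SD, set per campaign, cut at about 8.5% in these data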;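 further: 0% = DMSO-only wells as the low control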
PLCgamma1 ctr: PLC-gamma1 inhibition, counter-screen for PLC-beta3 hits | AID 743258 | 3,300 compounds, 3.1% hits | purified PLC-gamma1, fluorogenic substrate, fluorescence | shares compounds with PLC-gamma1 inh | inhibition, % at 12.3 µM; in the data active means inhibition above about 9.5%
PLCbeta3 conf: human PLC-beta3 inhibition, confirmation | purified PLC-beta3, fluorogenic substrate fluorescence | AID 743261 | shares compounds with PLC-gamma1 inh | inhibition, % at 12.3 µM | 3,300 compounds, 1% hits
An asterisk follows results filed as active; . = no result given. Only some compounds are listed: those with a hit (about 2.9% of all), similar ones and a draw of the others. Unless noted, no stated cut-off is given here; in the data, active means inhibition above about 11%; inactive means the rest.

SMILES	PLC-beta3 inh	ADAM10 inh	PLC-gamma1 inh	proKLK7 act	ADAM17 inh	PLCgamma1 ctr	PLCbeta3 conf
COc1ccc(NS(=O)(=O)c2cccc(NC(=O)c3ccc(Cl)nc3)c2)cc1	0	6	-3	0	7	.	.
COc1ccc(S(=O)(=O)N2CCC(N3CCCCC3)CC2)cc1	5	2	9.7*	0	2	-1	-1
COc1cc(C(=O)Nc2ccc(Br)cc2C(=O)c2cc(OC)c(OC)c(OC)c2)cc(OC)c1OC	9	1	15*	0	6	-1	-8
Cc1ccc(NC2CCCN(C(=O)CCN3CCOCC3)C2)cc1C (stereo not given)	-2	-1	-1	0	0	.	.
O=C1c2ccccc2C(=O)N1OCc1ccccc1[N+](=O)[O-]	6	11	13*	0	3	6	1
O=C(NCc1ccc2c(c1)OCO2)C1COc2ccccc2O1 (stereo not given)	5	8	11*	0	8	-5	-2
Cc1cccc(NC(=O)C2CCCN2C(=O)Oc2ccccc2)c1 (stereo not given)	-3	-4	9	1	-3	.	.
O=C(NC1CCCC1)C(c1ccccc1)N(C(=O)c1csnn1)c1ccccc1F (stereo not given)	6	8	9.9*	0	0	2	-3
Cc1ccc(N(CC(N)=O)C2SC(=O)N(Cc3ccccc3)C2=O)cc1 (stereo not given)	9	7	9.6*	1	3	-6	2
Cc1nc([N+](=O)[O-])c(Br)n1CC(=O)c1ccc(F)cc1	-2	-2	8	0	-2	.	.
Cc1cccc(NC(=O)C(=O)NCC2CCCN2S(=O)(=O)c2cccs2)c1 (stereo not given)	-6	3	9.5*	0	7	-4	-5
CCCNC(=O)Nc1ccc2c(c1)C(=O)N(C)[C@H]1CC[C@@H](CC(=O)OC)O[C@H]1CO2	-1	-10	-1	0	-7	.	.
CCCCNC(=O)C1(C)CCCCN1C(=O)c1ccc2sccc2c1 (stereo not given)	0	2	4	-1	2	.	.
Cc1cnc(NC(=O)c2ccncc2)s1	-5	-1	11*	0	-8	-5	-2
COC(=O)C1CCCN1C(=O)COc1ccc(Br)cc1Cl (stereo not given)	8	7	14*	0	2	-8	-118
Cc1cc(C)nc(Nc2nc(C(N)CCc3ccccc3)cs2)n1 (stereo not given)	11*	12	14*	0	8	-6	-14
O=C(NC(NC(=S)Nc1cccc(C(=O)O)c1)C(Cl)(Cl)Cl)OCc1ccccc1 (stereo not given)	2	-3	0	0	-1	.	.
Cc1ccc(Cn2cccc2C2=NC(C)CO2)cc1 (stereo not given)	10	11	11*	-1	5	0	-8
CCc1nc2ccc(C(=O)N3CCCC(C(N)=O)C3)cn2c1N(C)Cc1ccc(OC)cc1 (stereo not given)	0	-4	10*	1	5	-8	-4
CC(OC(=O)c1cccc(S(=O)(=O)N2CCCCC2)c1)C(=O)NCC1CCCCC1 (stereo not given)	0	-11	9.9*	0	4	4	3
Cc1ccc(CNCC(O)(c2ccccc2)c2ccccc2)cc1	1	0	10*	0	7	2	1
Cc1cc(C)n2nc(SCC(=O)N3CCC(C(=O)O)CC3)nc2n1	11*	5	9	0	3	3	2
O=C(O)c1ccc(NC(=O)c2cccc(S(=O)(=O)Nc3ccc(C(=O)O)cc3)c2)cc1	-1	-6	-2	0	-5	.	.
CCC(=O)NCc1ccc2[nH]c(C)cc2c1	-3	-1	-4	2	-1	.	.
CCCOc1ccccc1Cn1c(=O)oc2ccc(C)cc21	0	1	-1	1	-2	.	.
SMILES	PLC-beta3 inh	ADAM10 inh	PLC-gamma1 inh	proKLK7 act	ADAM17 inh	PLCgamma1 ctr	PLCbeta3 conf
O=C(CC[C@H]1O[C@@H](n2cnc3c(NC(=O)c4ccccc4)ncnc32)[C@H](O)[C@@H]1O)NCc1ccc2c(c1)OCO2	4	1	0	0	0	.	.
O=C(Nc1ccc(F)cc1)C(c1ccnc2ccccc12)N1CCN(CC(=O)N2CCCC2)CC1 (stereo not given)	-2	-13	-1	0	-5	.	.
Cc1ccc2nc(C3CCN(C(=O)NCc4ccccc4)CC3)[nH]c2c1	3	2	10*	-1	0	1	-3
c1ccc(-c2noc(C3CCC3)n2)nc1	-7	-3	0	1	-5	.	.
Cn1cc(-c2nnnn2-c2ccccc2)c(=O)c2ccccc21	12*	2	5	0	5	-21	0
COc1ccc(C(=O)Nc2ccc3c(c2)nc(CN2CCN(C(C)=O)CC2)n3C)cc1	11*	4	8	0	2	0	-1
CC1CCN(C(=O)CSc2nc3c(cnn3-c3ccc(Cl)cc3)c(=O)[nH]2)CC1	11*	0	10.0*	0	0	0	1
CC(=O)c1ccc(S(=O)(=O)N2CCN(c3ccnc4cc(Cl)ccc34)CC2)cc1	-2	6	-4	0	2	.	.
COc1ccc(OCCNC(=O)C2(C)CCN2Cc2ccc3ccccc3c2)cc1 (stereo not given)	1	17	1	0	7	.	.
COC(=O)[C@]12C[C@H](CC(=O)NCc3cccc4ccccc34)C(=O)N(Cc3ccc(Cl)cc3Cl)C1=C[C@H](C1CCCC1)O[C@@H]2C	-1	-2	-1	1	-8	.	.
CCn1c(Cc2cccs2)nnc1SCC(=O)Nc1ccccc1-c1ccccc1	3	3	3	1	1	.	.
COc1ccc(C(=O)Nc2ccc3c(c2)nc(CN2CCCC2)n3C)cc1	-19	2	-10	0	-5	.	.
O=[N+]([O-])c1ccc2[nH]cc(S(=O)(=O)N3CCN(c4cccc(Cl)c4)CC3)c2c1	1	10	10*	0	0	14*	10
CC(C)n1c(=O)c2ccccc2n1Cc1cn(Cc2ccccc2)nn1	-58	-329	-47	4	-86	.	.
CCOc1ccc(C(=O)c2cc([N+](=O)[O-])ccc2Cl)cc1	15*	12	13*	-1	8	-6	-3
CC(=O)Nc1cccc(NC(=O)c2cc3ccccc3o2)c1	3	7	9.7*	1	4	-7	-3
C=CC(=O)NC1CCCCN(C(C)C)C1=O (stereo not given)	0	5	0	1	-3	.	.
CCN1CCCCC(NC(C)=O)C1=O (stereo not given)	-1	-23	3	0	-10	.	.
Cc1ccc(-c2nc(N)n(C(=O)c3cccnc3)n2)cc1	7	-4	12*	0	-1	-5	-1
CCN(C(=O)CSc1nc2c(cnn2-c2ccccc2)c(=O)[nH]1)C1CCS(=O)(=O)C1 (stereo not given)	6	7	9.7*	0	4	4	4
COC(=O)C1=C(C)N(Cc2ccccc2)C(=S)NC1c1ccc(Br)cc1 (stereo not given)	4	5	9.7*	-1	3	-1	0
COc1ccccc1NC(=O)C1CCN(C(=O)C2CC(=O)N(c3ccc(C)cc3)C2)CC1 (stereo not given)	-3	8	1	-1	-1	.	.
